Screens from PubChem BioAssay.
An excerpt weighted towards active compounds, which were near 22% of everything screened.
Measles CPE = protection of cells from measles virus; Measles virus-infected cells, CPE protection, absorbance; protection (pct of control), % at 4 µM; AID 841; hit rate 1.5% among 140,000; in the data active means protection mostly above about 24%, no sharp cut-off; inactive means mostly below about 26%
CYP2C9 act = increases human cytochrome P450 2C9 activity | P11712 | recombinant CYP2C9, luciferin-H conversion, luminescence; active compounds read high; factor 1 = untreated enzyme, 0 = blocked | activation factor at 5 µM | hit rate 1.4% among 96,000;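 active means activation factor of 2 or more for CYP2C9 at a 5 µM dose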
Target sequence (P11712 whole entry, looked up): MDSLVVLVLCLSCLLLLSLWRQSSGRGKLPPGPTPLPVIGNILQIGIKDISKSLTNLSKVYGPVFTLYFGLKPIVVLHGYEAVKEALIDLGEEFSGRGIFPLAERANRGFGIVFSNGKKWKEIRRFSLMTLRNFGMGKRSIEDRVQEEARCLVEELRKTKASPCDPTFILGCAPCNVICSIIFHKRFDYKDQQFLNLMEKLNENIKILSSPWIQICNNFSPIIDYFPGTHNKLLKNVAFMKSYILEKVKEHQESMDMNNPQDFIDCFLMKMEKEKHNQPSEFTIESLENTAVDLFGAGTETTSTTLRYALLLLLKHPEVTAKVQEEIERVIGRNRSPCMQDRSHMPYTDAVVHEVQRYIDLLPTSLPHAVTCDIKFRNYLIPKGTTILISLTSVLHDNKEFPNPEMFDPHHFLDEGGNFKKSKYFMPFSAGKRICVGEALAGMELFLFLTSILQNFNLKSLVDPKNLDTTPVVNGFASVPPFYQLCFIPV
CYP2C19 inhib = inhibitors of human CYP2C19 | P33261 | CYP2C19 Supersomes, luciferin-H EGE luminescence, 30 min | inhibition, % at 5 µM | hit rate 21% among 96,000 | AID 778;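 active means CYP2C19 inhibition above a set limit at 5 µM in the primary screen, cut at about 50% in these data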
CYP2C19 act = increases human CYP2C19 enzyme activity. recombinant CYP2C19, luciferin-H EGE luminescence; active compounds read high; 0 = fully inhibited enzyme, 1 = untreated enzyme. activation factor at 5 µM. 96,000 tested, under 10 active;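 active means activation factor of at least 2 at 5 µM in the primary screen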
CYP2C9 inhib = inhibitors of human CYP2C9 | inhibition, % at 5 µM | hit rate 20% among 96,000 | AID 777 | CYP2C9 Supersomes, luciferin-H conversion, luminescence | P11712;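 active means blocking of liver enzyme CYP2C9 beyond about 50% at 5 µM, limit read from the data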
Large screens that a line does not name were inactive.

CCCCCCn1c(N2CCC(C(N)=O)CC2)nc2c1c(=O)[nH]c(=O)n2C	none
O=C(NCc1cccs1)c1nc2c(nnn2Cc2ccc(F)cc2)c(=O)[nH]1	none (no result: CYP2C9 act, CYP2C19 inhib, CYP2C19 act, CYP2C9 inhib)
O=C(COC(=O)c1ccccc1C(=O)N1CCN(c2ccc(F)cc2)CC1)NCc1ccccc1	CYP2C19 inhib 81.9, CYP2C9 inhib 86.3
Cc1ccc(O)c(-c2cc3ccccc3[nH]2)c1	CYP2C19 inhib 54.1, CYP2C9 inhib 80.0
c1ccc2nc(N3CCOCC3)cnc2c1	none
COc1ccc(C(=O)NCc2cccnc2)cc1Br	CYP2C9 inhib 72.5
CCOC(=O)N1CCC(NC(=O)c2ccc(CS(=O)(=O)c3ccc(OC)cc3)o2)CC1	CYP2C9 inhib 93
COc1ccc(C2C(C#N)=C(N)N(c3cccnc3)C3=C2C(=O)CC(C)(C)C3)cc1OC (configuration not stated)	none (no result: CYP2C9 act, CYP2C19 inhib, CYP2C19 act, CYP2C9 inhib)
CC(O)C(=O)NCCOCCOCCNC(=O)C(C)O (configuration not stated)	CYP2C19 inhib 65.6
CC(C)(C)OC(=O)NCCc1nnc(SCc2ccc(Cl)cc2Cl)o1	CYP2C19 inhib 60, CYP2C9 inhib 75
Cc1cccc(C)c1NC(=O)/C(=C/c1ccco1)c1ccccc1	CYP2C9 inhib 70
COc1ccc(NS(=O)(=O)c2ccc(N3CCOCC3)c(NC(=O)c3cccc(F)c3)c2)cc1	none (no result: CYP2C9 act, CYP2C19 inhib, CYP2C19 act, CYP2C9 inhib)
O=C(c1ccc2nc3ccccc3c(=O)n2c1)N1CCN(Cc2ccc3c(c2)OCO3)CC1	CYP2C9 inhib 53
Cc1ccccc1Nc1nnc(SCc2cc([N+](=O)[O-])cc3c2OCOC3)s1	CYP2C19 inhib 100, CYP2C9 inhib 62
CCOC(=O)CC(N)c1ccc2c(c1)OCO2 (configuration not stated)	CYP2C19 inhib 52.3
Cc1cccc(NC(=O)C2CCCN(S(=O)(=O)c3cccc4cccnc34)C2)c1 (configuration not stated)	CYP2C19 inhib 80.9
O=C(NCc1ccccc1Cl)c1cccc(C(F)(F)F)c1	none (no result: CYP2C9 act, CYP2C19 inhib, CYP2C19 act, CYP2C9 inhib)
CC(C)CC(NC(=O)C(CC(C)C)NC(=O)OC(C)(C)C)C(N)=O (configuration not stated)	none (no result: CYP2C9 act, CYP2C19 inhib, CYP2C19 act, CYP2C9 inhib)
CC1CN(C(=O)C(C)Sc2nc3ccccc3s2)CC(C)O1 (configuration not stated)	CYP2C19 inhib 94
Cc1cc(C)c(NC(=O)CSc2nnc(SCC(=O)Nc3c(C)cc(C)cc3C)n2N)c(C)c1	CYP2C19 inhib 68
O=C(O)C1CC=CCC1C(=O)Nc1ccccc1C(=O)N1CCN(c2ccc(F)cc2)CC1 (configuration not stated)	none (no result: CYP2C9 act, CYP2C19 inhib, CYP2C19 act, CYP2C9 inhib)
COc1cccc(-n2ccnc2SCC(=O)N2CCCc3ccccc32)c1	none (no result: CYP2C9 act, CYP2C19 inhib, CYP2C19 act, CYP2C9 inhib)
CCOc1ccc(N2CC(C(=O)Nc3ccc(F)cc3F)CC2=O)cc1 (configuration not stated)	none
COc1ccc(NS(=O)(=O)CC(C)C)c(OC)c1	none (no result: CYP2C9 act, CYP2C19 inhib, CYP2C19 act, CYP2C9 inhib)
CCOc1cc(N2CCOCC2)c(OCC)cc1NC(=O)Cc1cccc(OC)c1	none
Cc1ccc(C(=O)/C=C/c2ccc(-c3ccc(C)cc3)o2)cc1	none (no result: CYP2C9 act, CYP2C19 inhib, CYP2C19 act, CYP2C9 inhib)
CC1(C)CC(=O)N(CC(=O)O)c2ccccc2S1	none
C=CCOc1cc(C)nc(-c2ccccc2O)n1	none
Cc1nc2nc(-c3cccs3)cn2nc1C	CYP2C19 inhib 62
CCOC(=O)c1sc2ncnc(N3CCN(C(=O)OCC)CC3)c2c1C	CYP2C9 inhib 76
CCOc1cc(Cl)c(NC(C)=O)cc1OCC	none (no result: CYP2C9 act, CYP2C19 inhib, CYP2C19 act, CYP2C9 inhib)
Nc1nnc(-c2ccccc2Cl)s1	none
Cc1cccc(NC(=O)CN2C(=O)COc3ccc(Cl)cc32)c1C	CYP2C19 inhib 88.4
OC(CNCC(c1ccco1)N1CCCCC1)c1ccccc1 (configuration not stated)	none
Cc1ccc(S(=O)(=O)N2CCN(C(=O)COC(=O)COc3ccccc3)CC2)cc1	none
CCC(NC(=O)c1cccc(Cn2cc([N+](=O)[O-])cn2)c1)c1ccc(C(C)C)cc1 (configuration not stated)	CYP2C9 inhib 96.0
CCCC(c1nnnn1CCOC)N1CCN(c2cccc(OC)c2)CC1 (configuration not stated)	none
CC(=O)N1C(=O)c2cccc3cccc(c23)C(=O)N1C(C)=O	Measles CPE 54
Cc1ccc2[nH]c(=O)c(CNC(C)(C)C)cc2c1	none
Clc1ccc(C(c2nnnn2C2CCCC2)N2CCN(Cc3ccncc3)CC2)cc1 (configuration not stated)	CYP2C19 inhib 98, CYP2C9 inhib 90
O=C(Cc1cccs1)Nc1ccccc1C(=O)O	none
O=C1c2ccccc2C(=O)N1CCCc1nc(-c2ccc(Cl)cc2)no1	none
COCCN(C(=O)CNC(=O)c1cccs1)C(C(=O)NC1CCCC1)c1cccs1 (configuration not stated)	CYP2C19 inhib 56
O=c1cc(-c2c(F)c(F)c(F)c(F)c2F)oc2ccccc12	none
CC(NS(=O)(=O)c1ccc(F)cc1)C(=O)NCc1ccncc1 (configuration not stated)	CYP2C19 inhib 94, CYP2C9 inhib 65
CC1CC1c1ccc(/C=C(\C#N)C(=O)Nc2ccccc2Cl)o1 (configuration not stated)	none (no result: CYP2C9 act, CYP2C19 inhib, CYP2C19 act, CYP2C9 inhib)
CCCCn1c(SCc2nc(N)nc(Nc3ccccc3C)n2)nc2ccccc2c1=O	CYP2C19 inhib 87, CYP2C9 inhib 99
Cc1ccc(S(=O)(=O)c2c(C)nn(C(C)(C)C)c2OC(=O)C(C)(C)C)cc1	none
O=C(NCc1cccc(Cl)c1)c1cccc(C(F)(F)F)c1	CYP2C19 inhib 62
CN(C)c1ccc(/C=N\Nc2nc(-c3ccccc3)cc(=O)[nH]2)cc1	none (no result: CYP2C9 act, CYP2C19 inhib, CYP2C19 act, CYP2C9 inhib)
CS(=O)c1nc(-c2ccc(Br)cc2)cc(-c2ccccc2)c1C#N (configuration not stated)	CYP2C19 inhib 57.0, CYP2C9 inhib 82.6
COC(=O)COc1ccc(C(=O)OC)cc1	CYP2C19 inhib 81
Cc1ccc2c(c1)C(c1ccc(F)cc1)N(C(=O)C1CC1)CC(=O)N2 (configuration not stated)	none
COc1ccc(N2CC(C(=O)NC3CC(C)(C)NC(C)(C)C3)CC2=O)cc1 (configuration not stated)	none
COc1ccccc1-c1cc(C(=O)Nc2ccc(F)cc2F)no1	none
Nn1c(SCC(=O)Nc2ccc(F)cc2)nnc1C1CCCCC1	none
Cc1ccnc(NC(=O)c2cccc(NS(=O)(=O)c3ccccc3C)c2)c1	CYP2C19 inhib 51.6
CCOC(=O)c1ccc(NC(=O)c2ccc3c(c2)OCO3)cc1	none
COc1ccccc1-c1cc(C(=O)N/N=C/C=C/c2ccccc2[N+](=O)[O-])c2ccccc2n1	CYP2C9 inhib 66
O=C(NCCC(=O)N1CCN(c2ncccn2)CC1)c1ccccc1	Measles CPE 32
CCN(CC)c1ccc(C2=NNC(=O)CC2C)cc1[N+](=O)[O-] (configuration not stated)	CYP2C9 inhib 52
Cc1cc(/C=N/n2cnnc2)c(C)n1-c1ccc(C(=O)O)cc1	none
CC1=CC(C)(C)N(S(=O)(=O)c2ccc(C)cc2)c2cc(C)ccc21	none
CCc1c(C)[nH]n(-c2ccc(Oc3ccccc3)c(S(=O)(=O)O)c2)c1=O	none
COc1ccc(S(=O)(=O)Nc2ccc(S(=O)(=O)Nc3ccc(F)cc3)cc2)cc1C	none (no result: CYP2C9 act, CYP2C19 inhib, CYP2C19 act, CYP2C9 inhib)
